Measurements: PubChem BioAssay AID1159580 (chemical genetic matrix, 2015)
About 2,000 (36%) of roughly 5,500 compounds were called active. Not shown: some 18% with an inconclusive outcome. Rule as the data show it: active = normalized growth mostly below about 0.91 (no sharp cut-off); inconclusive = no clear call, values can overlap the other calls; inactive = mostly above about 0.92. This is one part of the list.

Experiment: chemical genetic growth profiling, strain panel (AID 1159580);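 also: tested at 20 µM; growth read once vehicle control cultures reached saturation at 30 °C; 1 = growth at the plate median or of vehicle wells; lower values mean less growth of the strain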
Settings: growth OD

Measured: normalized growth

CC1(C)C=Cc2c(cc3occ(-c4ccc5c(c4)OCO5)c(=O)c3c2O)O1
inactive: S. cerevisiae deletion strains, locus YJL164C, strain tpk1, active compounds read low 0.967 | S. cerevisiae deletion strains, locus YJL166W, strain qcr8, active compounds read low 0.943 | S. cerevisiae deletion strains, locus YJL168C, strain set2, active compounds read low 1.01 | S. cerevisiae deletion strains, locus YJL187C, strain SWE1 (second series), active compounds read low 0.92 | S. cerevisiae deletion strains, locus YJL187C, strain SWE1, active compounds read low 0.967 | S. cerevisiae deletion strains, locus YJR075W, strain HOC1, active compounds read low 0.996 | S. cerevisiae deletion strains, locus YKL068W, active compounds read low 1.02 | S. cerevisiae deletion strains, locus YKL160W, strain elf1, active compounds read low 1.02 | S. cerevisiae deletion strains, locus YKL190W, strain CNB1, active compounds read low 0.967 | S. cerevisiae deletion strains, locus YKR001C, strain vps1, active compounds read low 0.988 | S. cerevisiae deletion strains, locus YKR026C, strain gcn3, active compounds read low 0.983 | S. cerevisiae deletion strains, locus YKR091W, strain srl3, active compounds read low 0.981 | S. cerevisiae deletion strains, locus YLL001W, strain dnm1, active compounds read low 0.959 | S. cerevisiae deletion strains, locus YLL026W, active compounds read low 0.961 | S. cerevisiae deletion strains, locus YLL041C, strain sdh2, active compounds read low 0.993 | S. cerevisiae deletion strains, locus YLR027C, strain aat2, active compounds read low 0.943 | S. cerevisiae deletion strains, locus YLR039C, strain RIC1, active compounds read low 1.11 | S. cerevisiae deletion strains, locus YLR058C, strain SHM2, active compounds read low 0.933 | S. cerevisiae deletion strains, locus YLR102C, strain apc9, active compounds read low 1.03 | S. cerevisiae deletion strains, locus YLR258W, strain gsy2, active compounds read low 0.963 | S. cerevisiae deletion strains, locus YLR262C, strain YPT6 (second series), active compounds read low 0.945 | S. cerevisiae deletion strains, locus YLR262C, strain YPT6, active compounds read low 1.14 | S. cerevisiae deletion strains, locus YLR268W, strain sec22, active compounds read low 0.943 | S. cerevisiae deletion strains, locus YLR320W, strain mms22, active compounds read low 0.917 | S. cerevisiae deletion strains, locus YLR357W, strain rsc2, active compounds read low 0.905 | S. cerevisiae deletion strains, locus YLR370C, strain arc18, active compounds read low 0.978 | S. cerevisiae deletion strains, locus YLR371W, strain rom2, active compounds read low 0.92 | S. cerevisiae deletion strains, locus YLR384C, strain iki3, active compounds read low 0.976 | S. cerevisiae deletion strains, locus YLR418C, strain cdc73, active compounds read low 1.02 | S. cerevisiae deletion strains, locus YML016C, strain PPZ1, active compounds read low 0.954 | S. cerevisiae deletion strains, locus YML032C, strain rad52, active compounds read low 1 | S. cerevisiae deletion strains, locus YML120C, strain ndi1, active compounds read low 1.01 | S. cerevisiae deletion strains, locus YML124C, strain tub3, active compounds read low 1.02 | S. cerevisiae deletion strains, locus YMR078C, strain ctf18, active compounds read low 1.04 | S. cerevisiae deletion strains, locus YMR125W, strain sto1, active compounds read low 1.01 | S. cerevisiae deletion strains, locus YMR129W, active compounds read low 0.993 | S. cerevisiae deletion strains, locus YMR205C, strain PFK2, active compounds read low 0.971 | S. cerevisiae deletion strains, locus YMR223W, strain ubp8, active compounds read low 0.959 | S. cerevisiae deletion strains, locus YMR231W, strain pep5, active compounds read low 0.975 | S. cerevisiae deletion strains, locus YMR263W, strain SAP30, active compounds read low 1 | S. cerevisiae deletion strains, locus YMR307W, strain GAS1, active compounds read low 0.946 | S. cerevisiae deletion strains, locus YNL067W, strain RPL9B, active compounds read low 0.995 | S. cerevisiae deletion strains, locus YNL071W, strain lat1, active compounds read low 0.986 | S. cerevisiae deletion strains, locus YNL233W, strain BNI4, active compounds read low 0.881 | S. cerevisiae deletion strains, locus YNL248C, strain rpa49, active compounds read low 0.963 | S. cerevisiae deletion strains, locus YNL250W, strain rad50, active compounds read low 1.06 | S. cerevisiae deletion strains, locus YNL271C, strain bni1, active compounds read low 1 | S. cerevisiae deletion strains, locus YNL298W, strain CLA4, active compounds read low 1.01 | S. cerevisiae deletion strains, locus YNL307C, strain MCK1, active compounds read low 1.02 | S. cerevisiae deletion strains, locus YNL322C, strain KRE1 (second series), active compounds read low 0.999 | S. cerevisiae deletion strains, locus YNR049C, strain mso1, active compounds read low 0.991 | S. cerevisiae deletion strains, locus YNR052C, strain pop2, active compounds read low 1 | S. cerevisiae deletion strains, locus YOL012C, strain htz1 0.804 | S. cerevisiae deletion strains, locus YOL147C, strain pex11, active compounds read low 1.01 | S. cerevisiae deletion strains, locus YOR001W, strain rrp6, active compounds read low 0.93 | S. cerevisiae deletion strains, locus YOR061W, strain CKA2, active compounds read low 0.924 | S. cerevisiae deletion strains, locus YOR069W, strain VPS5, active compounds read low 0.96 | S. cerevisiae deletion strains, locus YOR080W, strain dia2, active compounds read low 0.963 | S. cerevisiae deletion strains, locus YOR083W, strain WHI5, active compounds read low 0.928 | S. cerevisiae deletion strains, locus YOR106W, strain vam3, active compounds read low 0.907 | S. cerevisiae deletion strains, locus YOR136W, strain idh2, active compounds read low 1.03 | S. cerevisiae deletion strains, locus YOR144C, strain elg1, active compounds read low 1.02 | S. cerevisiae deletion strains, locus YOR184W, strain ser1, active compounds read low 0.971 | S. cerevisiae deletion strains, locus YOR265W, strain rbl2, active compounds read low 0.947 | S. cerevisiae deletion strains, locus YOR270C, strain vph1, active compounds read low 0.952 | S. cerevisiae deletion strains, locus YOR290C, strain snf2, active compounds read low 0.981 | S. cerevisiae deletion strains, locus YOR316C, strain cot1, active compounds read low 1.02 | S. cerevisiae deletion strains, locus YPL055C, strain LGE1, active compounds read low 0.871 | S. cerevisiae deletion strains, locus YPL078C, strain atp4, active compounds read low 1.02 | S. cerevisiae deletion strains, locus YPL106C, strain sse1, active compounds read low 0.901 | S. cerevisiae deletion strains, locus YPL240C, strain hsp82, active compounds read low 0.989 | S. cerevisiae deletion strains, locus YPR119W, strain clb2, active compounds read low 1.04 | S. cerevisiae deletion strains, locus YPR141C, strain kar3, active compounds read low 1.02 | S. cerevisiae deletion strains, locus YPR163C, strain tif3, active compounds read low 1.02 | S. cerevisiae deletion strains, locus YPR167C, strain met16, active compounds read low 0.967 | S. cerevisiae deletion strains, strain wtn01, active compounds read low 0.952
active: S. cerevisiae deletion strains, locus YLR221C, strain rsa3, active compounds read low 0.897 | S. cerevisiae deletion strains, locus YLR342W, strain FKS1, active compounds read low 0.907 | S. cerevisiae deletion strains, locus YMR058W, strain fet3, active compounds read low 0.676 | S. cerevisiae deletion strains, locus YNL209W, strain ssb2, active compounds read low 0.738 | S. cerevisiae deletion strains, locus YOR070C, strain gyp1, active compounds read low 0.905 | S. cerevisiae deletion strains, locus YPL051W, strain arl3, active compounds read low 0.855 | S. cerevisiae strains, strain wild type, active compounds read low 0.889
